# High-throughput results deposited in PubChem BioAssay by Broad Institute.
# Only a selection was taken, and hits are over-represented in it overall.
# miR-122 inh: raises miR-122 sensor activity in Huh7 cells. Huh7 psiCHECK-miR122 Renilla luciferase sensor, 48 h. activation, % at 12.5 µM. 0.14% of 340,000 active;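 active means mean activation of 30% or more, with every replicate also reaching 30%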;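 further: 0% = median of neutral control wells and 100% = median of positive control wells; higher luciferase signal means stronger suppression of miR-122 activity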
# An asterisk follows results filed as active.
SMILES,miR-122 inh
NC1=NC[C@@H](CC2CCCCC2)N1CCc1cc(C(F)(F)F)cc(C(F)(F)F)c1,35*
C[C@@H]1CN([C@H](C)CO)S(=O)(=O)c2ccc(-c3ccc(C(=O)N(C)C)cc3)cc2O[C@@H]1CN(C)C(=O)Cc1ccccn1,-11
COc1cccc(C#Cc2ccc3c(c2)O[C@@H](CN(C)C(=O)CN2CCOCC2)[C@@H](C)CN([C@H](C)CO)S3(=O)=O)c1,5
C[C@@H]1CN([C@@H](C)CO)S(=O)(=O)c2ccc(C#CC(C)(C)O)cc2O[C@@H]1CN(C)C(=O)C1CCC1,-13
COc1ccc2[nH]c3c4c(ccc3c2c1)C(=O)C=CC4=O,42*
O=C(CCCCCN1C(=O)c2ccccc2C1=O)NCc1ccccn1,35*
CCCCCCOc1ccc(/C(C)=N/NC2=NCCN2)cc1,65*
C/C=C/c1cnc2c(c1)C(=O)N([C@@H](C)CO)C[C@H](C)[C@H](CN(C)CC1CCOCC1)O2,-6
C[C@@H]1CN([C@@H](C)CO)S(=O)(=O)c2ccc(C#CC3CC3)cc2O[C@@H]1CN(C)Cc1ccccn1,-14
Cc1nn(Cc2ccccc2Cl)c2sc(C(=O)OC3CCCC3=O)cc12 (stereo not drawn),36*
C[C@@H]1CN([C@H](C)CO)C(=O)c2cc(Br)cnc2O[C@@H]1CN(C)C(=O)c1cccnc1,6
CCCNC(=O)C[C@@H]1CC[C@H]2[C@H](COc3ccc(NC(=O)Cc4cccs4)cc3C(=O)N2C)O1,-207
CCOc1ccc(S(=O)(=O)Nc2cc(C)ccn2)c2ccccc12,-237
Cc1ccc(S(=O)(=O)N/N=C/c2ccc(OCC(=O)Nc3ccccc3Cl)cc2)cc1,-219
COc1ccc(S(=O)(=O)Nc2ccc(S(=O)(=O)Nc3ccc(F)cc3)cc2)cc1C,-95
Cc1ccccc1N(C(=O)CCCC(=O)Nc1ccccn1)C(C(=O)NC1CCCC1)c1ccc(O)cc1 (stereo not drawn),-132
CC(=O)N(C)C[C@H]1Oc2cc(C#CC3(O)CCCC3)ccc2S(=O)(=O)N([C@H](C)CO)C[C@H]1C,-3
C[C@@H]1CN([C@H](C)CO)C(=O)c2cc(NC(=O)Cc3ccccc3)ccc2O[C@@H](C)CCCCO[C@H]1CN(C)Cc1ccc(C(F)(F)F)cc1,31*
COc1cnc(-c2ccccn2)nc1Sc1ccccc1Cl,39*
CC(=O)Nc1ccc(S(=O)(=O)C(C#N)c2nc3ccccc3nc2NCCO)cc1 (stereo not drawn),-95
CCOc1cc(C)c(Cl)cc1S(=O)(=O)NC1CC(C)(C)NC(C)(C)C1,-181
CCNC(=S)NNC(=O)C1CCCCC1,-140
O=S(=O)(NCc1ccco1)c1ccc2ccccc2c1,-95
C[C@@H]1CN([C@H](C)CO)C(=O)Cc2cc(NS(=O)(=O)c3ccc(Cl)cc3)ccc2O[C@@H]1CN(C)C(=O)Nc1ccc(C(F)(F)F)cc1,-103
C[C@H](O)C#Cc1ccc2c(c1)O[C@@H](CN(C)C(=O)c1ccncc1)[C@@H](C)CN([C@@H](C)CO)S2(=O)=O,2
SMILES,miR-122 inh
CNC[C@H]1Oc2cc(C#CC(C)C)ccc2S(=O)(=O)N([C@@H](C)CO)C[C@@H]1C,-7
COc1ccc(NC(=O)N(C)C[C@@H]2Oc3cc(C#CCC(C)C)ccc3S(=O)(=O)N([C@@H](C)CO)C[C@@H]2C)cc1,43*
CO[C@H]1CN(C)C(=O)c2ccc(NC(=O)NC(C)C)cc2OC[C@@H](C)NC[C@@H]1C,-9
C[C@H]1CN([C@@H](C)CO)C(=O)c2cc(-c3ccc(C#N)cc3)cnc2O[C@H]1CN(C)C(=O)Nc1ccc(C(F)(F)F)cc1,37*
O=C(C[C@@H]1CC[C@H]2[C@@H](COC[C@@H](O)CN2C(=O)C2CCCC2)O1)NCc1ccncc1,-138
C[C@@H]1CN([C@@H](C)CO)S(=O)(=O)c2ccc(C#Cc3ccccc3F)cc2O[C@@H]1CN(C)C(=O)c1ccc2c(c1)OCO2,41*
C[C@H]1CN([C@@H](C)CO)C(=O)c2cccc(NC(=O)Nc3ccc4c(c3)OCO4)c2O[C@@H]1CN(C)CC1CCCCC1,-97
CC1=CC2=NC(=O)/C(=C\c3cccn3CCOc3ccccc3C)C(=N)N2O1,-147
CNC[C@H]1Oc2cc(-c3ccccc3OC)ccc2S(=O)(=O)N([C@H](C)CO)C[C@@H]1C,-1
CCCCn1c(SCC(=O)Nc2nnc(CC)s2)nc2c1c(=O)n(C)c(=O)n2C,-237
COc1ccc(C#Cc2cnc3c(c2)C(=O)N([C@H](C)CO)C[C@@H](C)[C@H](CN(C)CC2CCCC2)O3)cc1,-14
C[C@@H]1CN([C@@H](C)CO)C(=O)c2cc(-c3cncnc3)cnc2O[C@@H]1CN(C)Cc1cncnc1,5
C/C=C/c1ccc2c(c1)O[C@@H](CN(C)C(=O)Cc1ccccn1)[C@H](C)CN([C@@H](C)CO)S2(=O)=O,-2
CCC(=O)N(C)C[C@@H]1Oc2ncc(C#Cc3ccccc3OC)cc2C(=O)N([C@H](C)CO)C[C@H]1C,6
C[C@@H]1CN([C@@H](C)CO)C(=O)c2cc(C#CC3(O)CCCC3)cnc2O[C@H]1CN(C)C(=O)CN(C)C,3
COCC#Cc1cnc2c(c1)C(=O)N([C@H](C)CO)C[C@H](C)[C@@H](CN(C)C(=O)Nc1c(C)noc1C)O2,8
CC(C)C#Cc1ccc2c(c1)O[C@H](CN(C)C(=O)CC1CC1)[C@@H](C)CN([C@@H](C)CO)S2(=O)=O,-7
C[C@@H]1CN([C@@H](C)CO)S(=O)(=O)c2ccc(C#Cc3ccccc3F)cc2O[C@@H]1CN(C)C(=O)Cc1ccncc1,57*
C[C@@H]1CCCCO[C@@H](CN(C)CC2CCCCC2)[C@@H](C)CN([C@H](C)CO)C(=O)c2cc(NC(=O)CCC(F)(F)F)ccc2O1,-104
NC(=O)Cn1cc(/C=N\NS(=O)(=O)c2ccc(F)cc2)c2ccccc21,-135
Cc1ccc(N(Cc2ccco2)C(=O)c2ccc(N3CCCCC3)c([N+](=O)[O-])c2)cc1,-165
C[C@@H]1CN([C@@H](C)CO)C(=O)c2cc(-c3cccc(C#N)c3)cnc2O[C@H]1CN(C)C(=O)C1CCCCC1,2
C[C@H](CO)N1C[C@H](C)[C@H](CN(C)Cc2ccncc2)Oc2ncc(C#CC3(O)CCCC3)cc2C1=O,1
CCCNC(=O)N(C)C[C@@H]1Oc2ncc(C#CCC(C)C)cc2C(=O)N([C@H](C)CO)C[C@@H]1C,0
CCCNC(=O)N(C)C[C@H]1Oc2ncc(C#C[C@@H](C)O)cc2C(=O)N([C@H](C)CO)C[C@H]1C,5
SMILES,miR-122 inh
CCCN(C)C[C@@H]1Oc2ncc(-c3ccccc3OC)cc2C(=O)N([C@@H](C)CO)C[C@@H]1C,3
Cc1noc(C)c1NC(=O)N(C)C[C@H]1Oc2ncc(C#CC3CCCCC3)cc2C(=O)N([C@H](C)CO)C[C@H]1C,3
CC(C)CC#Cc1cnc2c(c1)C(=O)N([C@@H](C)CO)C[C@H](C)[C@@H](CN(C)C(=O)C1CCCCC1)O2,-1
C[C@H](CO)N1C[C@H](C)[C@@H](CN(C)C(=O)c2ccccc2F)Oc2ncc(-c3ccncc3)cc2C1=O,3
C[C@H](CO)N1C[C@H](C)[C@H](CN(C)C(=O)CCN2CCCCC2)Oc2ncc(C#Cc3ccccn3)cc2C1=O,-3
CO[C@H]1CN(C)C(=O)c2cc(NC(=O)C3CCOCC3)ccc2OC[C@@H](C)N(C)C[C@@H]1C,-4
C[C@@H]1CN([C@H](C)CO)C(=O)c2cc(C3=CCCCC3)cnc2O[C@H]1CN(C)C(=O)c1ccc(F)cc1,2
CC(=O)N(C)C[C@H]1Oc2cc(/C=C/c3ccccc3)ccc2S(=O)(=O)N([C@H](C)CO)C[C@@H]1C,6
Cc1cccc(NS(=O)(=O)c2cccc(C(=O)N3CCCCCCC3)c2)c1,-163
COc1cccc(-c2ccc3c(c2)O[C@H](CN(C)C(=O)C2CCCCC2)[C@H](C)CN([C@H](C)CO)S3(=O)=O)c1,-15
CCN(Cc1ccccc1)C(=O)c1[nH]c2ccc(OC)cc2c1C,-125
CC1(C)N([O-])C(c2cccs2)=C[N+]1=O,-103
